The source of these data is ChEMBL document CHEMBL3988442, “University of Dundee, Small-Polar-MMV Screening Library” (2021).

The assay has as its target AMP-activated protein kinase, AMPK (Homo sapiens) (UniProt P54646+O43741+P54619+Q9UGJ0+Q9Y478+Q13131+Q9UGI9). In words: AMP-dependent Kinase enzyme assay. An in vitro enzyme assay that detects ADP turnover that is directly proportional to AMPK activity. This uses naive AMPK that is activated during the assay with MK-8722. The note with it: 30 µM. It counts as functional. On the set-up: scale not given: direction of the effect not stated beside the values.
As to `CC(C(=O)NCC(C)(C)c1ccc2c(c1)OCCO2)n1cncn1` (stereo unspecified), the Percent Effect worked out at 11.3%. In the case of `Cc1ccc(C(C)N(C)C(=O)c2ccc(=O)n(C)c2)s1` (stereo unspecified), the Percent Effect was determined as 3.36%. For `Cc1ccc(OCC2CCCN(C(=O)c3csc(CN(C)C)n3)C2)cc1` (stereo unspecified) the value was 14.7%; for `Cc1nc2sccn2c1CN(CCCN(C)C)Cc1ccccn1`, 3.1%. Regarding `O=C1CC2(CCCC2)CC(=O)N1CCn1cnnc1`, the Percent Effect came to 5.88%. With `CC(C(=O)NCc1ccc(F)cc1)N(C)CCN1CCOCC1` (stereo unspecified), the Percent Effect came out at 2.87%. On to `CN(CC(=O)NCCc1ccccn1)C(=O)c1cccs1`, for which the Percent Effect worked out at 4.43%. With `CCCN1CCC(N2CCC(Cn3cc(C4CC4)nn3)CC2)CC1`, the Percent Effect was 2.68%. With `CCc1ccc2nc(C)cc(C(=O)N[C@@H]3CCCNC3)c2c1`, the Percent Effect was -2.76%.

`Cc1nnc(C(C)N2CCCN(Cc3noc(C4CC4)n3)CC2)o1` (stereo unspecified): the Percent Effect was -4.62%. On to `Cc1cc(NCCNc2cccnc2)nc(N)n1`, for which the Percent Effect was -11.6%. In the case of `CS(=O)(=O)c1ccc(CNC(=O)NCc2cc[nH]n2)cc1` it was -5.06%.

As for `NC(=O)C1CCCN(Cc2ccc(C(=O)Nc3cnns3)cc2)C1` (stereo unspecified), the Percent Effect came to 5.32%. Turning to `CCn1ncc(CN2CCC(c3ncc(Cl)cc3S(C)(=O)=O)CC2)c1C`, the Percent Effect amounted to 6.21%. With `CSC1(CNC(=O)NCc2sccc2C)CCOCC1`, the Percent Effect was -1.64%. Regarding `COc1cccc2ccc(N3CCC(O)(C(=O)O)CC3)nc12`, the Percent Effect stood at 1.15%.

On to `COc1c(C)cnc(CN2CCCC2c2noc(C3CC3)n2)c1C` (stereo unspecified), for which the Percent Effect is -14.3%.

Turning to `CCCc1cc(N(CCOC)CC(F)F)n2ncnc2n1`, the Percent Effect was 11.5%. For `O=C(COCC1CCCO1)N(Cc1cccnc1)c1ccc(F)cc1` (stereo unspecified) the value was -8.95%; for `O=C(Cc1nc(-c2ccncc2)n[nH]1)N1CCOCC1`, 7.55%. Consider `CC(C)(N)C(=O)N1CCCC(C(=O)c2ccc(C(C)(C)C)cc2)C1` (stereo unspecified), for which the Percent Effect stood at 17.9%.
